ZTA DNA inh = blocks Epstein-Barr virus ZTA, an EBNA-1 counter-screen | P03206 | ZTA-DNA binding, fluorescence polarization | inhibition, % at 11 µM | hit rate 0.15% among 320,000 | AID 2234; in the data active = inhibition above about 33%
Target sequence (P03206 whole entry, looked up): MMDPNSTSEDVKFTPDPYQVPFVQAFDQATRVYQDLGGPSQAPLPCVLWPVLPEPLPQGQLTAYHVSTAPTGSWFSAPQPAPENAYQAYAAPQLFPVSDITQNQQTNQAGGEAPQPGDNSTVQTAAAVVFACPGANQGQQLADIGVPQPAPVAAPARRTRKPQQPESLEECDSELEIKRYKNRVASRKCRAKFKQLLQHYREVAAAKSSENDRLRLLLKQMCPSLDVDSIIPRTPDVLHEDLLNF
MsrA inhibitor = inhibits bovine methionine sulfoxide reductase A | hit rate 0.75% among 360,000 | inhibition, % at 15.5 µM | purified bovine MsrA, absorbance read-out; in the data active = inhibition above about 4.5%
MsrA act = activates bovine MsrA enzyme; hit rate 0.3% among 360,000; activation, % at 10.6 µM; AID 602163; purified bovine MsrA, absorbance read-out; in the data active = activation above about 7.5%
PP1 counter = counter-screen for PP5 inhibitors: inhibitors of human PP1-alpha. purified PP1alpha, OMFP fluorescence. P62136. inhibition, % at 6.7 µM. hit rate 0.9% among 320,000. AID 2235;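 active = inhibition above the mean inhibition of all tested compounds plus 3 SD, computed separately for each screening campaign, cut at about 15% in these data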
Target sequence (P62136 whole entry, looked up): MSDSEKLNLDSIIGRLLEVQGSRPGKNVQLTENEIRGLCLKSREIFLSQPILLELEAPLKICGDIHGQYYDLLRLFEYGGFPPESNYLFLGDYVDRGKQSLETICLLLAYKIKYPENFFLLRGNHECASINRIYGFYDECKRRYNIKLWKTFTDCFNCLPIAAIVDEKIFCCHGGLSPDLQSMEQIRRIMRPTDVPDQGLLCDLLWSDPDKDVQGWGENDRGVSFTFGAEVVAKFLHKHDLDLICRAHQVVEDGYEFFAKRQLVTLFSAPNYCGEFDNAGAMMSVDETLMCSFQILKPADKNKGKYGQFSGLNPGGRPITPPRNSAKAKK
EBNA-1 inh = blocks EBNA-1 binding to DNA; EBNA-1 DNA binding, fluorescence polarization; inhibition, % at 14.8 µM; hit rate 0.34% among 300,000; in the data active = inhibition above about 28%
PP5 primary = blocks human protein phosphatase 5 activity; P53041; purified PP5c, OMFP substrate fluorescence; inhibition, % at 6.7 µM; hit rate 0.18% among 320,000; AID 1987;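 active = inhibition above the campaign's mean inhibition across all tested compounds plus 3 SD, cut at about 9.5% in these data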
PP1 inh confirm = human PP1 phosphatase inhibition, confirmation; hit rate 52% among 1,900; inhibition, % at 6.7 µM; purified PP1alpha, OMFP substrate fluorescence; AID 2358; shares compounds with PP1 counter;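 active = mean PP1 inhibition above a set limit taken from the earlier primary screen, cut at about 15% in these data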
PP5 inh counter = PP5 phosphatase inhibition, counter-screen for PP1 inhibitors; hit rate 4% among 1,900; purified PP5c, OMFP fluorescence; AID 2360; shares compounds with PP1 counter; inhibition, % at 6.7 µM;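 active = mean PP5 inhibition over triplicate wells above about 9.5% taken from the earlier PP1 screen, limit read from the data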
A number is an active result; - = inactive; . = no result given. A selection: hits, their analogues and other compounds. The true share with any hit is near 2.3%.

SMILES	ZTA DNA inh	MsrA inhibitor	MsrA act	PP1 counter	EBNA-1 inh	PP5 primary	PP1 inh confirm	PP5 inh counter
O=C(NC1CCCCC1)C(c1ccncc1)N(Cc1ccc(F)cc1)C(=O)c1ccccn1 (configuration not stated)	-	-	-	-	-	-	.	.
COC(=O)c1cc2sccc2n1CC(=O)N(C)c1ccccc1	-	-	-	43	-	-	-	-
COc1ccc(-c2noc(CCC(=O)N3CCN(c4ccccc4F)CC3)n2)cc1	.	-	-	.	.	.	.	.
N#Cc1c(-c2ccco2)cc(-c2cccnc2)nc1N	-	-	-	28.3	-	-	-	-
NC(=O)CSc1nnc(CSc2ncccn2)n1-c1ccccc1	-	-	-	-	-	-	.	.
COc1ccccc1N(C)S(=O)(=O)c1ccc(Cl)c(C(=O)Nc2ccccc2N2CCOCC2)c1	.	-	-	.	.	.	.	.
O=C(CSc1cccc[n+]1[O-])Nc1ccc(N2CCOCC2)cc1	-	-	.	-	-	-	.	.
O=C(Nc1ccc(S(=O)(=O)N2CCCCCC2)cc1)c1[nH]ncc1[N+](=O)[O-]	-	-	-	58	-	-	16	-
O=[N+]([O-])c1cc(CN2CCN(c3cccc(C(F)(F)F)c3)CC2)c2cccnc2c1O	-	-	.	18	-	-	24	-
CC(=O)Nc1ccc(OC(=O)c2ccco2)cc1	-	-	-	19.5	-	-	-	-
Cc1cccc(NC(=O)CSc2nc3ccc(NC(=O)CSc4nnnn4-c4ccccc4)cc3s2)c1C	-	-	.	-	-	-	.	.
CCOC(=O)c1cnc2c(C)c(-c3ccccc3)[nH]n2c1=O	-	-	-	49	-	-	34	-
c1cc2c3c(cccc3c1)NC1(CCCCCC1)N2	-	-	-	21	-	-	21	-
CCCn1c(=O)c(C(=O)NNC(=O)c2ccccc2[N+](=O)[O-])c(O)c2ccccc21	-	-	-	20	-	-	18	-
COc1ccc(C(=O)N/C(=C\c2cn(C)c3ccccc23)C(=O)OCC(C)C)cc1	-	-	-	-	-	-	.	.
Cc1cccc(N2CSC3=C(C#N)C(c4ccc(C)o4)CC(=O)N3C2)c1 (configuration not stated)	-	.	.	20	-	-	16	-
CCOC(=O)C1=C(C(=O)OCC)C2N(Cc3ccc(C(F)(F)F)cc3)c3ccccc3[C@@]23C[C@@H](C(=O)OC)N(S(=O)(=O)c2cccs2)C3=N1 (some centres not stated)	.	-	.	.	.	.	.	.
CC1Cc2cc(/C(O)=C3/C(=O)C(=O)N(CCCn4ccnc4)C3c3ccc(Br)cc3)ccc2O1 (configuration not stated)	-	-	-	26	-	-	31	-
Cn1ccsc1=NC(=O)c1ccc(S(C)(=O)=O)cc1	-	-	-	-	-	-	.	.
Oc1c(C(Nc2cccc(C(F)(F)F)c2)c2ccncc2)ccc2cccnc12 (configuration not stated)	-	-	-	18	-	-	-	-
CCOC(=O)Cn1cc(/C=C/[N+](=O)[O-])c2ccccc21	-	-	-	-	-	-	.	.
O=C(CN1C(=O)NC2(CCCC2)C1=O)N1CCN(S(=O)(=O)c2ccccc2[N+](=O)[O-])CC1	-	-	-	-	-	-	.	.
C=CCn1cc(/C=N/Nc2nc3ccccc3[nH]2)c2ccccc21	-	-	-	22	-	-	30	-
COc1cc(/C=C2/NC(=O)N(CC(=O)Nc3ccc(C)cc3)C2=O)ccc1Oc1ccc([N+](=O)[O-])cn1	-	-	-	19	-	-	23	-
COc1ncccc1C(=O)N1CCCC(N2CCN(c3cccc(Cl)c3)CC2)C1 (configuration not stated)	-	-	-	49	-	-	-	-
SMILES	ZTA DNA inh	MsrA inhibitor	MsrA act	PP1 counter	EBNA-1 inh	PP5 primary	PP1 inh confirm	PP5 inh counter
O=C(NCc1ccccc1)c1ccc(S(=O)(=O)N2CCCc3ccccc32)cc1	-	-	-	-	-	-	.	.
CC1Cc2ccccc2N1Cc1cc(=O)n2ccsc2n1 (configuration not stated)	-	-	-	21.9	-	-	19.3	-
COCCn1c(SC(C)C(=O)Nc2ccc(N3CCOCC3)cc2)nnc1-c1ccncc1 (configuration not stated)	-	-	-	-	-	-	.	.
C[C@@H]1CNC(=O)c2c(C(=O)N3CCN(c4ccccc4)CC3)ncn21	.	-	.	.	.	.	.	.
CCCC(=O)NC(c1ccc2c(c1)OCO2)c1cc(Cl)c2cccnc2c1O (configuration not stated)	-	.	-	20	-	-	24	-
COc1cc(C)ccc1S(=O)(=O)NC(=O)C1(C)CCN1C(=O)c1ccc(C(F)(F)F)nc1C (configuration not stated)	.	-	-	.	.	.	.	.
COc1ccc(NC(=O)NNC(=O)C(O)(c2ccccc2)c2ccccc2)cc1	-	-	-	21	-	-	-	-
C/C(=N\NC(=O)c1cccc(S(=O)(=O)N2CCCC2)c1)c1cccs1	-	-	-	-	-	-	.	.
Brc1ccc(CN2CCCc3nc(-c4ccccc4)ccc32)cc1	.	-	.	.	.	.	.	.
O=C(NCc1ccccc1)[C@@H]1CCCN1C(=O)[C@H]1CCCN1C(=O)c1cc(F)cc(F)c1	.	-	.	.	.	.	.	.
CCOc1ccc(C(Nc2cccnc2)c2cc(Cl)c3cccnc3c2O)cc1 (configuration not stated)	-	-	-	19	-	-	21	-
CCN(CC)C(=O)CSc1ncnc2sccc12	-	-	-	-	-	-	.	.
CCOC(=O)N1CCN(Cc2nc(N)nc(Nc3ccc(OC)cc3)n2)CC1	-	-	-	-	-	-	.	.
O=C(Cn1c(=O)n(Cc2ccco2)c(=O)c2c3c(sc21)CCCCC3)c1ccccc1	-	.	-	25	-	-	16	-
COc1ccc2cc3c(N)nn(C(=O)Cc4c[nH]c5ccccc45)c3nc2c1	-	-	-	18.9	-	-	17.0	-
COC(=O)c1ccccc1NC(=O)CCC(=O)N1CC(C)Oc2ccc(C)cc21 (configuration not stated)	-	-	-	-	-	-	.	.
C[n+]1ccccc1/C=C/c1ccc(F)c(F)c1	-	-	-	-	-	-	.	.
O=C(O)c1cc(-c2ccc(Cl)cc2)n(-c2ccccc2)n1	-	-	-	42	-	-	43	-
Cc1nnc(NC(=O)c2ccc(S(=O)(=O)N3CC(C)CC(C)C3)cc2)o1 (configuration not stated)	-	-	-	22	-	-	-	-
Cc1cc2cc(CNC(=O)c3cc4ccccc4o3)ccc2n1C	-	.	.	22	-	-	-	-
C=C(C)Cn1c2ccc(NC(=O)CCc3cccc(Cl)c3)cc2c(=O)n1C	.	-	-	.	.	.	.	.

Bioassay records deposited in PubChem BioAssay by The Scripps Research Institute Molecular Screening Center.
